Assay results from PubChem BioAssay.
Calls of active or inactive are those of the source.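 Rule for the calls, unless noted: active = NADPH fluorescence slope more negative than the mean of all samples by about 3 SD, 99.7% confidence; inactive = the rest.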

Experiments:
[1] = inhibitors of TNFa-induced NFkB p65 translocation, primary screen, imaging, HUVEC, MLSMR starter and 10KST1 sets (AID 438;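 active = inhibition above 20% together with a positive visual image hit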;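 note: compound added about 3h40 before a 20 min TNFalpha stimulation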;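 for inhibition: signal is the nuclear over cytoplasmic p65 intensity ratio per well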); conditions: HUVEC TNFa-induced p65 nuclear translocation; cell count: measured here: nuclei count (cytotoxicity indicator), at 2.08 µM; inhibition: at 2 µM, stronger effect = higher value, 0% TNFa-plus-vehicle, 100% no-TNFa wells
[2] = inhibitors of mutant huntingtin aggregation, primary screen, imaging, exon1htt(103Q)mCFP cells, high-content imaging (AID 483;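 active = visual image review flags a hit and inhibition of aggregation exceeds 20%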;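 note: compound exposure lasted 3 days before fixation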;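 for nuclei count: percent of the per-plate median nuclei count of sample wells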); conditions: exon1htt(103Q)mCFP cell line, aggregate imaging, at 2 µM; inhibition of aggregation: stronger effect = higher value; nuclei count: measured here: cell count, toxicity
[3] = inhibitors of E-selectin induction by TNFa, primary screen, imaging, HUVEC, immunofluorescence, MLSMR starter and 10KST1 sets (AID 487;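 active = visually confirmed hit in the image check and inhibition above 20%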;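 for inhibition: signal is fraction of cell area covered by stained E-selectin grains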;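 for nuclei count: 100% = median nuclei count of all wells on the same plate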); conditions: HUVEC TNFalpha-induced E-selectin immunofluorescence imaging, at 2 µM; inhibition: stronger effect = higher value; nuclei count: measured here: cell number, toxicity
[4] = molecular target: Voltage-gated potassium channel subunit beta-2 (Rattus norvegicus) (UniProt P62483); assay: KvBeta enzyme negative modulators, primary screen, biochemical, NADPH fluorescence (AID 622;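 active = fluorescence slope higher than the sample average by over 3 SD, cut at about -0.22 in these data, passing the limit was not always enough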;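 note: slope of raw intensity against log time taken from 70 to 1610 s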); conditions: recombinant KvBeta, 4-cyanobenzaldehyde reduction, at 10 µM, stronger effect = higher value
[5] = molecular target: Voltage-gated potassium channel subunit beta-2 (Rattus norvegicus) (UniProt P62483); assay: KvBeta positive modulators, primary screen, biochemical, NADPH fluorescence (AID 623); conditions: Recombinant KvBeta, NADPH fluorescence decrease slope, 10 min; at 10 µM; stronger effect = lower value;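 note: fluorescence intensity change per second fitted from 20 to 320 s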
[6] = molecular target: Alpha-2C adrenergic receptor (Homo sapiens) (UniProt P18825); assay: modulators of alpha2C/GIRK thallium flux, primary screen, cell-based, HEK293 alpha2C/GIRK1/2 (AID 624;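 active = fluorescence slope after compound addition differing from the mean of all screened samples at 99.7% confidence, in either direction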;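 note: slope of fluorescence ratio to pre-addition baseline per second over 15 to 24 s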); conditions: thallium flux BTC fluorescence, at 10 µM, actives lie on both sides
[7] = inhibitors of Sendai virus-induced IRF3 signaling, primary screen, TLR/RLR signaling modifier project, cell-based, Sendai virus stimulus, luciferase, 10K MLSCN set (AID 602276;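 active = inhibition at or above 50% at 10 µM; inactive = inhibition below 50%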;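 note: firefly luciferase from ISG56 promoter only with Renilla not read in this screen; 0% = Sendai virus plus DMSO and 100% = medium plus DMSO without virus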); conditions: HEK293 RL24 IRF3 luciferase reporter, at 10 µM, stronger effect = higher value
[8] = inhibitors of poly I:C-induced TLR3 signaling, primary screen, cell-based, poly I:C stimulus, luciferase, 10K MLSCN set (AID 602277;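 active = inhibition of the reporter signal at or above 50%; inactive = inhibition below 50%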); conditions: HEK293-TLR3 RL24 IRF3 luciferase reporter, at 10 µM, stronger effect = higher value

Sequence of Alpha-2C adrenergic receptor (Homo sapiens) (P18825 whole entry, looked up): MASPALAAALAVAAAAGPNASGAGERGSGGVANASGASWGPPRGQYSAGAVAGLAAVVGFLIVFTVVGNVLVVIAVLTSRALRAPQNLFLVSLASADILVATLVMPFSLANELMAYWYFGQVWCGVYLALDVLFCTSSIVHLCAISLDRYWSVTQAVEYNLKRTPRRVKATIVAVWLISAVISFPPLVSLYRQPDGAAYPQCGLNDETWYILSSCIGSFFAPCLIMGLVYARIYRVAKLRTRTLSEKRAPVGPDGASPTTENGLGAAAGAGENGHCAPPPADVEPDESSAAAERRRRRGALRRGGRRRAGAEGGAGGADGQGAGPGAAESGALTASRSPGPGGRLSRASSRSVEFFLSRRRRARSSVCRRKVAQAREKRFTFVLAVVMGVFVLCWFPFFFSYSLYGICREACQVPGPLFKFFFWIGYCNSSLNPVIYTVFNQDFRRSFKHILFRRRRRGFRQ
Sequence of Voltage-gated potassium channel subunit beta-2 (Rattus norvegicus) (P62483 whole entry, looked up): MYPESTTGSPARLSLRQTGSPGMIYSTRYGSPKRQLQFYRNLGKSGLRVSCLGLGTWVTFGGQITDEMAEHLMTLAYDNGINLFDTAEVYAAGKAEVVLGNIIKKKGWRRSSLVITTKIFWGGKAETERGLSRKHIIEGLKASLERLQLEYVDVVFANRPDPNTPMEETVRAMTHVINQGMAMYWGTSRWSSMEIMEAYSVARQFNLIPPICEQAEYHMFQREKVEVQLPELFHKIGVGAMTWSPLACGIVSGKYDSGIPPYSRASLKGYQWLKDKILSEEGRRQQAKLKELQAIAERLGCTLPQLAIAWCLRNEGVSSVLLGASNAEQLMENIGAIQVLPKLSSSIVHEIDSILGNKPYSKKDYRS

Compound	cell count [1]	inhibition [1]	inhibition of aggregation [2]	nuclei count [2] [%]	inhibition [3]	nuclei count [3] [%]	fluorescence slope [4]	NADPH fluorescence slope [5]	slope [6]	inhibition [7]	inhibition [8]
CC(=O)Nc1cc2c(nc1C)nc(C)n2Cc1ccc(Br)cc1	419	-1.6% (inactive)	7.8% (inactive)	92	-83.5% (inactive)	118	-0.526 (inactive)	-0.000178 (inactive)	0.00402 (inactive)	15% (inactive)	-9.25% (inactive)
CCOC(=O)CSc1nnc(Cn2c(=O)sc3ccccc32)n1C	475	-8.3% (inactive)	20.2% (inactive)	106	-24.8% (inactive)	114	-0.576 (inactive)	-4.8e-05 (inactive)	0.00614 (inactive)	8.16% (inactive)	33.4% (inactive)
CCOC(=O)C1CCN(C(=O)c2ccc(Cl)c(Cl)c2)CC1	322	4.4% (inactive)	7.9% (inactive)	83.5	-64.6% (inactive)	110	-0.522 (inactive)	1.1e-05 (inactive)	0.00596 (inactive)	-22.5% (inactive)	-5.49% (inactive)
COc1ccc(N2C(=O)CC(N3CCCC4CCCCC43)C2=O)cc1 (centres undefined)	577	-11.4% (inactive)	3.7% (inactive)	107	-13.4% (inactive)	79.8	-0.423 (inactive)	-3.7e-05 (inactive)	0.00354 (inactive)	8.26% (inactive)	35.7% (inactive)
CCOc1ccc(Cn2nnc(C(=O)Nc3cc(C)cc(C)c3)c2N)cc1	751	-0.6% (inactive)	12.1% (inactive)	100	-46.9% (inactive)	108	-0.521 (inactive)	-2.6e-05 (inactive)	0.00695 (inactive)	2.58% (inactive)	9.37% (inactive)
COc1ccc(C(O)C(CN2CCOCC2)c2ccccc2)cc1F (centres undefined)	337	-1.6% (inactive)	-2.1% (inactive)	102	-20.8% (inactive)	104	-0.493 (inactive)	1.8e-06 (inactive)	0.0062 (inactive)	13.7% (inactive)	17.9% (inactive)
Cc1ccc(N2CCN(S(=O)(=O)N(C)C)CC2)c(C)c1	393	-2.4% (inactive)	23.9% (inactive)	75.5	-55.1% (inactive)	107	-0.559 (inactive)	-3.5e-06 (inactive)	0.00671 (inactive)	2.52% (inactive)	4.97% (inactive)
O=C(CCNS(=O)(=O)c1ccc(Cl)cc1)NCc1ccccn1	609	-21.1% (inactive)	5.7% (inactive)	78.6	0.3% (inactive)	101	-0.318 (inactive)	8.2e-06 (inactive)	0.00312 (inactive)	17.1% (inactive)	21.6% (inactive)
CN(c1ccc(OCc2nnc(-c3ccccc3)o2)cc1)S(=O)(=O)c1ccccc1	587	10.1% (inactive)	13.2% (inactive)	95	21.6% (inactive)	82	-0.335 (inactive)	-5.4e-05 (inactive)	0.00414 (inactive)	11.5% (inactive)	-5.42% (inactive)
O=S(=O)(Nc1ccccn1)c1ccc(Oc2ccccc2)cc1	248	-6.3% (inactive)	0.4% (inactive)	59.1	-2.9% (inactive)	93.8	-0.598 (inactive)	-1.6e-05 (inactive)	0.0052 (inactive)	16.9% (inactive)	20.6% (inactive)
O=C(c1cccs1)N1CCN=C1SCc1ccccc1	435	3.1% (inactive)	6.2% (inactive)	106	-33.5% (inactive)	111	-0.445 (inactive)	-9.7e-05 (inactive)	0.00597 (inactive)	2.79% (inactive)	-0.0227% (inactive)
COc1ccc(C)cc1NC(=O)COCC(=O)O	710	-28.6% (inactive)	4.1% (inactive)	100	-22.9% (inactive)	102	-0.605 (inactive)	-1.6e-05 (inactive)	0.00568 (inactive)	-0.927% (inactive)	9.35% (inactive)
CCC(C)(C(=O)NC1CCCCC1)N(Cc1ccco1)C(=O)c1cnccn1 (centres undefined)	471	0.3% (inactive)	16.1% (inactive)	89.9	-23.4% (inactive)	110	-0.376 (inactive)	-4.2e-05 (inactive)	0.00684 (inactive)	10.7% (inactive)	27.6% (inactive)
Cc1ccc2cc3cc(C(=O)N4CC(C)CC(C)C4)oc3nc2c1 (centres undefined)	654	-3.9% (inactive)	14.3% (inactive)	86.4	-77% (inactive)	110	-0.597 (inactive)	7.7e-06 (inactive)	0.00635 (inactive)	2.56% (inactive)	-64.4% (inactive)
